Assay outcomes from PubChem.
WT yeast gro inh: growth inhibition of WT yeast, mitochondrial fusion screen | mitochondrial fusion phenotypic screen, WT strain | inhibition, % at 10 µM | 2.1% of 190,000 active | AID 1362; in the data active = inhibition above about 58%; tested in S. cerevisiae
KCC2 mod: modulates chloride dependent transport by human KCC2. Q9H2X9. KCC2 cells, thallium flux FluoZin-2 fluorescence. B-score of Tl+ flux slope (higher = more flux/activation; lower = inhibition) at 10 µM. 2.2% of 190,000 active;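 active = thallium flux slope and its plate-corrected score both differing from the plate sample mean at a set confidence after two filtering rounds, in either direction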;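 note: slope of fluorescence scaled to starting intensity during 10 to 20 s after thallium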
Insulin prom up: MIN6 insulin promoter up-regulation; AID 1625; z-score at 5 µM; 0.3% of 190,000 active; MIN6 insulin promoter-GFP reporter, high-content imaging; active compounds read high;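 active = z-score above 3 at 5 µM with at least 500 cells counted in the well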
ROMK mod: human ROMK K+ channel modulation, primary screen; Tet-inducible ROMK, thallium flux fluorescence; actives lie on both sides; 2% of 130,000 active; P48048; AID 1918; B-score at 10 µM;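 active = signal ratio slope over the read window, or its plate-corrected B-score, at least 3 SD from the plate mean, either direction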;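 note: B-score of the F/F0 ratio slope over 7 to 12 s after thallium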
Target sequence (P48048 whole entry, looked up): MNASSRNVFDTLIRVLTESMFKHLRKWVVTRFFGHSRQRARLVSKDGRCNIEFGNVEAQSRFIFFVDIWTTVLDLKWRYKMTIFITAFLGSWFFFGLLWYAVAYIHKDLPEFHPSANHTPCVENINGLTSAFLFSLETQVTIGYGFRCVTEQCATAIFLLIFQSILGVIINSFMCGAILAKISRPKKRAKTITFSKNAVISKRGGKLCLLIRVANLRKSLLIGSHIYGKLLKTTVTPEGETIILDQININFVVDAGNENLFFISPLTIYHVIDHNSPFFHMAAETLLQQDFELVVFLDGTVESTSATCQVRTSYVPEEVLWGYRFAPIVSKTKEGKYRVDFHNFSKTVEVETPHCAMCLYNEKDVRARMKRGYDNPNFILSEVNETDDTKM
Lmaj promast: inhibitors of Leishmania major promastigote growth | Leishmania major promastigotes, resazurin fluorescence viability | inhibition, % at 10 µM | 9% of 200,000 active; in the data active = inhibition above about 50%;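 note: promastigotes grown with compound for 44 hours at 28 °C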
Insulin prom inh: TRM-6 insulin promoter activity inhibition; TRM-6 cells (human fetal islet line), insulin promoter-eGFP reporter, imaging; reporter expression induced with tamoxifen; inhibition, % at 2 µM; 0.9% of 130,000 active; AID 1273;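 active = inhibition above the mean plus 3 SD, with well images judged a real hit on visual review, cut at about 60% in these data, passing the limit was not always enough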
* marks the source's active call; other numbers are inactive results; ? = inconclusive; . = no result shown. Sampled rows, rich in hits. Any-hit rate of the full collection: about 12%.

SMILES	WT yeast gro inh	KCC2 mod	Insulin prom up	ROMK mod	Lmaj promast	Insulin prom inh
Cc1ccc(NC(=S)N/N=C/c2c(C)[nH]c3ccccc23)cc1	96*	0.082	-0.37	-1.2	45	.
CCOC(=O)c1cccc(NC(=O)C2CCN(S(=O)(=O)c3cccs3)CC2)c1	21	.	-0.66	-0.18	9	-45
O=C(/C=C/c1ccc(S(=O)(=O)N2CCOCC2)cc1)NC(=S)NCCCn1ccnc1	-1	0.022	2.8	-0.56	23	.
COCCSc1nnc(NC(=O)c2cc(C(=O)OC)cc([N+](=O)[O-])c2)s1	12	0.67	-0.3	-0.12	-10	-7
C(/CCc1ccccc1)=N\Nc1nc2ccccc2[nH]1	-1	0.24	-0.51	0.0042	67*	0
COc1cccc(C=N[C@@H](CO)[C@@H](O)c2ccc([N+](=O)[O-])cc2)c1O	.	0.15	0.56	.	.	.
Cc1ccc(O)c(C(CC(=O)N2CCCC2)c2ccccc2)c1 (centres undefined)	0	-0.52	0.88	-0.67	-3	-69
NNC(=O)CN1CCN(c2ncc(C(F)(F)F)cc2Cl)CC1	6	0.41	0.1	-0.28	2	19
COc1ccc(C(=O)CSc2nnc(C3CCCCC3)n2N)c(OC)c1	12	-0.31	-0.27	.	53*	-18
CSCCC(=O)N1C(C)CCCC1C(=O)O (centres undefined)	-3	0.14	0.29	.	-4	-12
O=C(CSc1nnnn1-c1ccccc1F)Nc1nc2ccccc2s1	-19	-1.3	0.01	0.26	-3	-16
CCn1nnc(NC(=O)c2ccc([N+](=O)[O-])o2)n1	-11	1	0.45	.	93*	-6
COc1ccc(N2CCN(S(=O)(=O)c3cccs3)CC2)cc1	15	-0.87	1.8	.	2	-500
O=C(CN(C1CC1)S(=O)(=O)c1ccc(S(=O)(=O)NC2CCCCC2)cc1)Nc1ccccc1	15	-1.4	-1.2	.	100*	-13
O=C(N1CCOCC1)n1cnc2ccccc21	-15	-0.29	0.15	-0.043	-4	-182
O=C(NC(=S)N1CCCCC1)c1cccs1	-3	0.56	0.23	0.9	55*	13
Cc1ccc2c(c1)cc(CN(Cc1cccnc1)C(=O)c1ccccc1)c1nnnn12	-8	.	0.07	-0.35	48	-7
COc1ccc(C(O)P(=O)(OCC(C)C)OCC(C)C)c(OC)c1 (centres undefined)	3	-0.21	0.04	0.34	65*	-32
CCN1CCN(c2ncnc3c2sc(=S)n3-c2ccccc2)CC1	22	0.14	.	.	52*	.
Cc1cc(C)n(-c2cccc(Cl)c2C#N)n1	.	-0.33	.	0.00046	.	.
COc1cccc(/C=C2\C(=O)N(c3cccc(C)c3)C(=O)c3ccccc32)c1	12	1.1	1.3	.	73*	51
O=C1CC(c2cccc(Cl)c2)CC(O)=C1C=Nc1cccc(Cl)c1 (centres undefined)	81*	-0.29	0.07	0.93	-6	-67
O=C1CCCN1CCC1CCN(C2CC(=O)N(c3ccc(F)cc3)C2=O)CC1 (centres undefined)	0	1.1	-0.66	-0.22	-9	17
OC1(c2cccc(C(F)(F)F)c2)CCNCC1	4	0.29	-0.1	-0.54	60*	5
OCCNCCCCOc1ccc(F)cc1	-6	0.25	-0.98	.	63*	-5
SMILES	WT yeast gro inh	KCC2 mod	Insulin prom up	ROMK mod	Lmaj promast	Insulin prom inh
COc1ccc(N(C(=O)c2cccnc2)S(=O)(=O)c2cccs2)cc1	14	0.61	-0.15	0.51	3	.
Cc1cccc(C)c1NC(=O)COC(=O)Cc1ccsc1	-10	-1	.	-0.07	-7	67*
Cc1ccsc1/C=N/NC(=O)CNC(=O)c1ccc(S(=O)(=O)N(C)C)cc1	-6	-0.19	0	-0.87	52*	-44
CNCC(C)COc1ccccc1OCc1ccccc1 (centres undefined)	-6	-1.6	-0.3	-1.5	99*	-148
COCCCNCCOCCOc1c(OC)cccc1OC	-7	0.46	0.62	.	83*	-22
O=C(Nc1ccc(N2CCOCC2)cc1)c1ccc(S(=O)(=O)N2CCCCC2)cc1	-8	1.1	0.87	.	-2	.
COc1cc(/C=C\C(=O)NCc2ccc3[nH]c(C)cc3c2)cc(OC)c1OC	10	-0.4	0.3	1	-1	66*
O=C1C(Nc2ccccc2)=C/C(=N/S(=O)(=O)c2cccs2)c2ccccc21	99*	0.38	?	-0.01	101*	50
COc1ccc(CNC(=O)CCc2c(C)nc3cc(-c4ccccc4OC)nn3c2C)cc1	.	-0.48	0.59	-0.38	.	.
CN(C)S(=O)(=O)c1ccc(C(=O)NCC(=O)N/N=C/c2ccccc2Cl)cc1	-5	-0.016	0.43	0.78	68*	29
COc1ccccc1C(=O)Nc1nnc(SCC(=O)Nc2ccc3c(c2)oc2ccccc23)s1	3	-0.22	-0.54	0.052	96*	-33
COc1ccc2c(C)nc(Nc3nc(-c4ccccc4)cc(=O)[nH]3)nc2c1	.	0.15	-1	.	.	.
Cc1cc(Br)ccc1OCCCCNC(C)(C)C	-2	0.66	1.8	.	100*	-31
COc1ccc2c(c1)-c1nc(NC(=O)c3ccco3)sc1CC2	36	-1.5	-0.37	2.3	6	14
O=C1C2C3CCC(C3NCc3ccccc3)C2C(=O)N1Cc1ccccc1 (centres undefined)	41	0.32	-0.06	.	60*	.
COCCNC(=O)c1ccc(N2CCCCC2)c(NS(=O)(=O)c2ccc(C)cc2)c1	12	-1.3	0.16	.	22	.
O=S(=O)(c1cccs1)N1CCN(C/C=C/c2ccccc2)CC1	14	-2	0.17	.	9	-29
CN(C)CCOC(C1CCCCC1)C1CCCCC1	48	-0.74	0.68	-1	50*	-18
Cc1cc(C)nc(NC(N)=NCCc2c[nH]c3ccccc23)n1	19	-1	.	-1.2	78*	-15
CCC(c1nnnn1CCc1ccccc1)N(Cc1ccco1)Cc1cc2cccc(C)c2[nH]c1=O (centres undefined)	34	-0.26	-3.1	.	99*	-45
O=C(CCc1ccccc1)NNC(=O)c1ccccn1	0	1.7	-0.27	1.1	16	.
O=C(Cc1ccc(-c2ccccc2)cc1)NCCN1CCOCC1	-2	-1.3	-0.38	-0.18	4	.
O=S(=O)(c1ccc(S(=O)(=O)N2CCN(Cc3ccccc3)CC2)cc1)N1CCOCC1	-5	-0.15	-1.2	.	-1	6
Cc1cccc(Cl)c1OCCCCn1ccnc1	25	.	-0.07	.	98*	20
COc1ccc(S(=O)(=O)NCC(=O)Nc2cccc(C)c2C)cc1OC	9	0.32	0.47	0.49	-3	-6
Cc1nn(Cc2ccc(Cl)cc2Cl)c(C)c1NC(=O)CCl	-7	.	.	0.039	45	-110
CCCCC(=O)NS(=O)(=O)c1ccc(N=NN2CCCCC2)cc1	-9	-0.0057	-0.04	.	32	17
O=C(c1ccccc1)N1CCN(C(=S)NCCc2ccccc2)CC1	-8	0.39	-1.3	.	53*	18
O=C(CSc1n[nH]c(-c2ccccc2)n1)Nc1ccc(Br)cn1	2	-0.13	-0.57	-0.73	54*	68
S=C(NCCSCc1ccc(Cl)cc1)Nc1ccccc1	79*	0.4	1.2	.	22	.
